Bioassay records (PubChem BioAssay)
The list is not random: actives were taken first. Their share in the collection is about 2.4%.
D2 PAM-1: D2 dopamine receptor (human) potentiation | P14416 | HEK293 T-REx D2, calcium flux, EC20 dopamine potentiation | potentiation, % at 10 µM | actives 0.34% (n = 340,000);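 active means potentiation over 3 SD above the plate norm, cut at about 30% in these data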
Target sequence (P14416 whole entry, looked up): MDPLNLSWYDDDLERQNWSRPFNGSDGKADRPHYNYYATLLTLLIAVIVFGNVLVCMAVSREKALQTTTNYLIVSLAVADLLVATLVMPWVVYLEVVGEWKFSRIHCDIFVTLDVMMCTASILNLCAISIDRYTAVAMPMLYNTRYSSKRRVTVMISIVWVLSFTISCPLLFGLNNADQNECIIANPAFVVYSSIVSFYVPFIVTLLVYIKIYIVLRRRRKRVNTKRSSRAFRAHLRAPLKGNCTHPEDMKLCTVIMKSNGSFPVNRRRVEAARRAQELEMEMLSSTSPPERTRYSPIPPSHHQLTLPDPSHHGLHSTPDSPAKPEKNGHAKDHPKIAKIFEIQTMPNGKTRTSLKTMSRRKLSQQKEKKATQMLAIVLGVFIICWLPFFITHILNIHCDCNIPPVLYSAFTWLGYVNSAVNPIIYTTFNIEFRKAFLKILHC
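Potentiation of an EC20 dopamine calcium response measured kinetically over 180 s, after a preceding 180 s compound-only read flagging agonists. Cells: inducible Hek293 Trex D2 line, 4000/well, cultured overnight at 30 C before dye loading.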
D2 PAM-2: positive allosteric modulators of human D2 dopamine receptor. actives 0.23% (n = 360,000). AID 624464. potentiation, % (concentration not given with the values). DiscoveRx D2 beta-arrestin cells, luminescence, 90 min; 100% = 57 uM dopamine signal; in the data active means potentiation above about 50%; inconclusive means mostly about 30% to 49%
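PathHunter D2 cells, attached overnight at 37 deg C, received compound in DMSO plus dopamine at EC20 (50 nM final) for 90 min at 37 deg C. Beta-arrestin recruitment was read as luminescence after 1 h with detection reagent at ambient temperature.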
D2 antagonist: D2 dopamine receptor (human) antagonism. P14416. HEK293 TREx D2 cells, calcium flux, dopamine EC80. inhibition, % at 10 µM. actives 2% (n = 340,000). AID 485344; in the data active means inhibition above about 30%; inactive means below that, where a call was filed
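Antagonism is scored as inhibition of an EC80 dopamine-evoked calcium signal in a force-coupled, tetracycline-inducible HEK293 T-REx D2 line, with compound present 180 s before agonist.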
D2 ag-1: activates the human D2 dopamine receptor; P14416; DiscoveRx PathHunter D2 beta-arrestin, luminescence, 90 min; 100% = 57 uM dopamine signal; activation, % (concentration not given with the values); actives 0.084% (n = 360,000); in the data active means activation above about 40%; inconclusive means between about 15% and that limit
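Agonist mode: compounds alone added to overnight-plated D2 PathHunter cells for 90 min at 37 C, with 57 uM final dopamine (EC100) defining full response. Beta-arrestin recruitment detected by chemiluminescent reagent, read after 1 h at ambient temperature.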
D2 ag-2: D2 dopamine receptor (human) agonism; P14416; HEK293 T-REx D2 cells, calcium flux agonist mode; activation, % at 2 µM; actives 0.53% (n = 340,000); AID 485358;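 active means activation over 3 SD above normal in the single-dose calcium agonist read, cut at about 30% in these data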
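Calcium-flux readout, 1 cycle/sec over 180 s following compound pin transfer, in inducible HEK293 Trex D2 cells (force-coupled); dopamine controls included. Positive calcium responses during this window marked compounds as potential agonists.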
Numbers stand for hits; . = inactive; ? = inconclusive; / = no result given.

SMILES	D2 PAM-1	D2 PAM-2	D2 antagonist	D2 ag-1	D2 ag-2
COc1ccc(/C(N)=N/OC(=O)c2ccc3c(c2)OCO3)cc1	.	103	.	?	.
Cc1c(C(=O)NCc2ccccc2)c(-c2ccccc2)nn1-c1ccccc1	.	.	36	.	.
Cc1ccc(C(=O)NCCc2c[nH]c3ccccc23)c(C)c1	.	.	73.8	.	.
CCOc1ccc(CNC(=O)CCC(=O)N2CC3CCCN3c3ccccc32)cc1 (stereo not drawn)	.	/	/	/	/
O=C(Nc1cc(C(F)(F)F)ccc1Cl)C1CCN(c2nnc(-n3cccc3)s2)CC1	.	.	62	.	.
CC(c1ccccc1)n1cc(C(=O)NCC2CCCO2)nn1 (stereo not drawn)	.	.	40	.	.
COc1ccc(S(=O)(=O)NC(C)C(=O)N2CCCC2)cc1Cl (stereo not drawn)	.	.	.	.	.
COc1ccc(S(=O)(=O)N2CCN(Cc3nc4ccc(C)cc4o3)CC2)cc1	.	/	/	/	.
O=[N+]([O-])c1nn(-c2ccc3c(c2)OCCO3)n(O)c1=Nc1ccc(Cl)cc1	.	51	.	.	.
CCOC(=O)C1(CC2CC2)CCN(Cc2cn[nH]c2-c2cccc(F)c2)CC1	.	.	.	.	.
COc1ccc(Cl)cc1C(=O)NCCCN1CCOCC1	.	.	.	.	.
CCOC(=O)N1CCC(NC(=O)CCCN2C(=O)CSc3ncccc32)CC1	.	.	32	.	.
CCCS(=O)(=O)NC(=O)C1(C)CCN(C(=O)c2cc(F)ccc2C)C1 (stereo not drawn)	/	.	/	.	/
CCNCc1nc2cc(OC)c(OC)cc2c(=O)[nH]1	.	.	32.7	.	.
O=C(c1nc2ncccn2n1)N1CCN(c2ccc(F)cc2)CC1	30.6	.	.	.	.
O=C(N[C@H]1CC1c1ccccc1)c1ccc([N+](=O)[O-])cc1 (stereo partly drawn)	.	.	33	.	.
COc1ccc(CNC(=O)Nc2cc(C)cc(C)c2)cc1	.	.	.	.	.
O=c1c2ccccc2ncn1Cc1ccccc1	.	.	.	.	.
Cc1ccccc1CCNC(=O)c1cc2cc(S(=O)(=O)N3CCCCC3)ccc2n1C	.	/	/	/	.
CCCC(=O)Nc1nnc(SCc2cc(=O)c3cc(C)ccc3[nH]2)s1	.	/	/	/	.
Cc1ccc(N=c2c([N+](=O)[O-])nn(-c3ccc4c(c3)OCCO4)n2O)cc1F	.	58	.	?	.
O=C(NCC(c1ccco1)N1CCCC1)c1cccc(S(=O)(=O)N2CCc3ccccc32)c1 (stereo not drawn)	/	.	/	.	/
O=C(NCc1ccccc1)c1cc(C2COCCN2S(=O)(=O)c2cccs2)on1 (stereo not drawn)	/	.	/	.	/
COc1cccc(-c2cccc(NC(=O)C3CCN(Cc4ccc(C)o4)CC3)c2)c1	.	.	.	.	.
CCc1cc(=O)n2c([nH]c3ccccc32)c1C#N	.	.	.	.	/
SMILES	D2 PAM-1	D2 PAM-2	D2 antagonist	D2 ag-1	D2 ag-2
O=C1c2cccc3c([N+](=O)[O-])ccc(c23)C(=O)N1O	.	.	.	41.7	.
CCCn1c(NCc2ccccc2C)nc2ccccc21	.	/	/	/	.
CCCCn1c(N)c(N(CC(C)C)C(=O)c2ccc(S(=O)(=O)N3CCCCC3)cc2)c(=O)[nH]c1=O	.	.	.	.	.
CCC1(C)SC(NC(C)=O)=NN1C(C)=O (stereo not drawn)	.	.	.	.	.
COc1ccc(-c2sc3ccc(OC)cc3c2-c2ccc(OC)c(F)c2)cc1	.	.	.	.	.
Cc1ccc2[nH]c3c(c2c1)CNCC3	.	.	.	.	.
FC(F)(F)c1ccc(C2[C@H]3CN(Cc4ccc(-c5ccccc5)cc4)[C@H](c4ccccc4)C34CC2(c2ccccc2)C4)cc1 (stereo partly drawn)	.	.	35	.	.
COc1ccc(NC(=O)CC2C(=O)N(c3ccc(F)cc3)C(=S)N2NC(=O)c2ccc(Cl)cc2)cc1 (stereo not drawn)	.	.	37	.	.
CNc1nc(C)nc(N/N=C/c2ccccc2)n1	.	.	42	.	.
O=C(O)c1csc(-n2nc(-c3ccccc3)cc2C(F)(F)F)n1	.	.	48	.	.
O=C(NC1CCN(Cc2ccc(Cl)cc2)CC1)c1cn(-c2ccccc2)nc1-c1cccnc1	.	.	74	.	.
CCOc1ccc(NC(=O)/C(C#N)=C/c2ccc(N3CCCC3)c(C)c2)cc1	.	.	38	.	32
O=C(CCN1CCN(c2ccccc2)CC1)NNC(=O)c1ccccc1	/	.	/	.	/
COc1ccc(NC(=O)c2ccc(-c3ccccc3Cl)o2)cc1	.	.	42	.	.
Fc1ccc(C(c2ccc(F)cc2)N2CCN(C/C=C/c3ccccc3)CC2)cc1	.	.	65	.	.
COc1ccc(NC(=O)c2nn(C)c3c2CS(=O)(=O)c2ccccc2-3)cc1	36.5	.	.	.	.
CCOC(=O)c1c(NC(=S)NCc2ccccc2)sc2c1CCN(C(=O)OCC)C2	.	.	.	.	.
COc1ccccc1CN1CCC(CNS(=O)(=O)c2cc(-c3onc(C)c3C)ccc2OC)CC1	.	.	33.4	.	.
CCOC(=O)c1ccc(NC(=O)C2(S(=O)(=O)c3ccc(Cl)cc3)CC2)cc1	.	/	/	/	.
O=c1oc(CCCO)cc2ccc(/C=C/c3cccc([N+](=O)[O-])c3)cc12	.	.	.	.	.
COc1ccc(N2CCN(CCCNC(=O)c3nnc(Cc4ccccc4Cl)o3)CC2)cc1	.	/	/	/	.
CC(Oc1ccccc1)C(=O)Nc1ccc(C(=O)OCc2cc(=O)n3ccsc3n2)cc1 (stereo not drawn)	.	/	/	/	.
CCOC(=O)c1c(C)oc2nc(C)nc(N3CCN(c4cccc(C(F)(F)F)c4)CC3)c12	.	/	/	/	.
COc1c(C)cc(S(=O)(=O)NCCc2c(C)[nH]c3ccccc23)c(C)c1C	.	/	/	/	.
CCOc1cccc(-c2c(C(=O)N/N=C/c3ccncc3)nnn2-c2nonc2N)c1	.	.	.	.	.
Cc1nc(/N=C(\N)NC(=O)c2ccccc2)nc2ccccc12	.	.	.	.	.
OCC1(Cc2cccc(F)c2)CCN(Cc2ccc3cccc(F)c3n2)CC1	.	.	40	.	.
O=C(CCN1CCOCC1)N/N=C/c1cc(Br)cc(Br)c1O	.	.	36	.	.
COc1cccc(O)c1CN1CCCC(C(=O)c2cccc(C(F)(F)F)c2)C1 (stereo not drawn)	.	.	48.6	.	.
CCCC(c1nnnn1C(C)(C)CC)N(Cc1ccco1)Cc1cc2ccc(OC)cc2[nH]c1=O (stereo not drawn)	36	.	.	.	.
